# Screens: PubChem BioAssay, several laboratories
# Sampled rows, rich in hits. Any-hit rate of the full collection: about 1.7%.
# PfHsp40 yeast = compounds rescuing yeast from Plasmodium falciparum HSP40 toxicity; S. cerevisiae expressing PfHsp40, growth rescue, ATP luminescence; 0.68% of 340,000 active; growth rescue, % at 12.5 µM; AID 504582; in the data active = growth rescue above about 28%, passing the limit was not always enough;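 note: yeast W303a lacking pdr1 and pdr3 grown in galactose medium; growth measured after three days at 30 °C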
# CCHF vOTU inh-1 = blocks the CCHF virus ovarian tumor domain protease; 0.55% of 370,000 active; AID 651958; inhibition, % at 11.5 µM; CCHFV vOTU protease, Pep-AMC fluorescence
# Sa RN4220 lethal = kills Staphylococcus aureus RN4220; S. aureus RN4220 growth, OD600, 16 h; inhibition, % (no concentration beside the values); 0.33% of 330,000 active; in the data active = inhibition above about 85%
# ugtP null kill = compounds lethal to S. aureus RN4220 ugtP deletion mutant; 0.54% of 330,000 active; growth inhibition, % (no concentration beside the values); OD600 growth, 16 h; AID 1259309; in the data active = growth inhibition above about 68%
# Mtb hypoxia rep = reduces hypoxia-regulated biosensor signal in M. tuberculosis; fluorescence inhibition, % (no concentration beside the values); M. tuberculosis hypoxia-regulated fluorescent reporter, fluorescence; 0.1% of 300,000 active; in the data active = fluorescence inhibition mostly above about 23%, no sharp cut-off; inactive = mostly below about 17%
# Vc quorum ag = quorum light induction in luxS cqsA deficient V. cholerae. V. cholerae BH1578 lux reporter, luminescence, 6 h. activation, % at 18.7 µM. 0.16% of 350,000 active. AID 588436; in the data active = activation mostly above about 9.7%, no sharp cut-off
# CCHF vOTU inh-2 = confirmation of CCHF virus vOTU protease inhibitors; shares compounds with CCHF vOTU inh-1; inhibition, % at 11.5 µM; Recombinant CCHFV vOTU, Pep-AMC fluorescence; 17% of 1,900 active
# Hits are given with their value; - = inactive; . = no result given. Cut-off read from the data, not from the text of the source, unless noted: active = inhibition above about 30%; inactive = the rest.
SMILES,PfHsp40 yeast,CCHF vOTU inh-1,Sa RN4220 lethal,ugtP null kill,Mtb hypoxia rep,Vc quorum ag,CCHF vOTU inh-2
CCC(C)(C)n1nnnc1C(c1cccnc1)N1CCN(c2cccc(C(F)(F)F)c2)CC1 (stereo not given),215,30,-,-,-,-,-
COc1ccc(NS(=O)(=O)c2cccc(C(=O)NN=Cc3c(F)c(F)c(F)c(F)c3F)c2)cc1,.,.,-,-,-,.,.
CC(=O)C1=C(C)N=c2sc(=Cc3ccc4c(c3)OCO4)c(=O)n2C1c1ccc(N(C)C)cc1 (stereo not given),.,.,-,-,-,.,.
O=C1C=C(N2CC2)c2ccccc2C1=O,.,105,.,.,.,-,92
CC(C)Oc1ccc(CN2CCC2(C)C(=O)Nc2ccc3c(c2)OCO3)cc1 (stereo not given),.,34.2,.,.,.,-,-
Cc1ccc2nc(C(C)(C)C)c(Cc3ccccc3C(F)(F)F)n2c1,.,30.0,.,.,.,.,-
Cc1cc(/C=C2\C(=O)NC(=O)N(C)C2=O)c(C)n1-c1ccc2c(c1)OCO2,-,33.5,-,-,-,-,-
O=C(COC(=O)c1ccccn1)Nc1ncc(C(F)(F)F)cc1Cl,-,-,-,-,.,-,.
CCCCCC[N+](C)(C)CCSSCC[N+](C)(C)CCCCCC,-,-,-,-,-,-,.
COC(=O)C1=C(C)N(Cc2cccc(C(F)(F)F)c2)C(=NCc2ccc(C(F)(F)F)cc2)NC1c1ccc(C(F)(F)F)cc1 (stereo not given),.,40,.,.,.,.,-
Cc1ccc(S(=O)(=O)/N=C2\C=C(Nc3cccc(C(=O)O)c3)C(=O)c3ccccc32)cc1,-,105,.,.,.,-,99
COc1ccccc1NS(=O)(=O)c1ccc(N/N=C/c2ccccc2OCC(=O)O)c([N+](=O)[O-])c1,-,30,.,.,.,-,-
Cc1cc(C(=O)Nc2cccc(S(=O)(=O)N3CCOCC3)c2)c2ccccc2n1,-,35,-,-,-,-,-
NCCNC(=O)c1c(O)c2cccc3c2n(c1=O)CCC3,-,-,-,-,-,-,.
COC(=O)[C@@]1(Cc2ccc(OC)cc2)C2c3cc(C(=O)N4CCCC4)n(Cc4c(CO)[nH]cc(C)c4=O)c3CC2CN1C(=O)c1ccccc1 (stereo not given in full),.,.,-,-,-,.,.
CCN(CC)S(=O)(=O)c1ccc(N/N=C/c2ccccc2OCC(=O)O)c([N+](=O)[O-])c1,-,34,.,.,.,-,-
COc1ccccc1N(C)S(=O)(=O)c1ccc(C(=O)Nc2cccc(S(=O)(=O)N3CCOCC3)c2)cc1,-,35,-,-,-,-,-
CCC12CCCN3CCc4c(n(c5ccccc45)C(O)(C(=O)OC)C1)C32 (stereo not given),-,41.8,-,-,.,-,-
CCCCCCCC(C)=NNC(=O)CC(=O)NCCc1ccccc1,.,.,-,-,-,.,.
CC(C)(C)c1ccc(Cn2nnc3c(=O)[nH]c(C4CCCN(C(=O)Cc5cccs5)C4)nc32)cc1 (stereo not given),-,31,-,-,-,-,-
CCOC(=O)c1cnc(-n2nc(C)cc2C)nc1NC,-,-,-,-,-,-,.
O=C1Cc2ccccc2C(=O)N1Cc1ccccc1,-,93,-,-,.,-,91
Cc1noc(C)c1NC(=O)Nc1ccc2c(c1)C(=O)N(C(C)CO)CC(C)C(CN(C)C)O2 (stereo not given),.,.,-,-,-,.,.
CCCCOc1ccc(Nc2cc(Cl)ccc2C(=O)O)cn1,-,36.9,.,.,.,-,-
C/C(=N\NC(=S)NC1CCCCC1)c1ccc(OC(F)F)cc1OC(F)F,-,33,.,.,.,-,-
SMILES,PfHsp40 yeast,CCHF vOTU inh-1,Sa RN4220 lethal,ugtP null kill,Mtb hypoxia rep,Vc quorum ag,CCHF vOTU inh-2
Cc1[nH][nH]c(=O)c1C(c1ccc(-c2ccc(C(=O)O)cc2)o1)c1c(C)[nH][nH]c1=O,-,-,-,-,-,-,.
CCCCCCCCN1C(=O)[C@H](CC(=O)NCCc2ccccc2OC)C[C@@]2(C(=O)OC)CCCCC=C12,.,47,.,.,.,.,-
CON/C=C(\C=Nc1ccc(Cl)cc1Cl)c1ncc(C(F)(F)F)cc1Cl,-,-,-,-,-,-,.
COc1cc(C(=O)NCC(=O)NN=C(C)c2ccc3c(c2)CCCC3)cc(OC)c1OC,.,.,-,-,-,.,.
CN=c1scc(-c2cccs2)n1N=Cc1ccc(O)c(O)c1O,.,.,-,-,-,.,.
Cc1cc(=O)[nH]c(N=NC(=NNc2ccccc2C)c2ccccc2)n1,.,.,-,-,-,.,.
CCOC(=O)[C@]12CCC=C1N(Cc1ccc(Cl)cc1Cl)C(=O)[C@H](CC(=O)NCc1ccc(C)o1)C2,.,34,.,.,.,.,-
C=CS(=O)(=O)N(Cc1ccccc1)C(CO)CC(C)C (stereo not given),.,.,-,-,-,.,.
